Sampled rows, rich in hits. Any-hit rate of the full collection: about 2.1%.
Abeta yeast res – compounds reversing amyloid beta toxicity in yeast; yeast expressing A-beta42, growth rescue, OD600, 48 h; response scale: 0% DMSO, 100% iron-clioquinol control; Potency, µM (doses to about 46.1 µM), usual class: activators; 410,000 tested, 0.063% active; note: nearly all actives have a fitted effect of over 55% in size
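Growth rescue measured by 600 nm absorbance after 48 h yeast culture at 30 C with compound. Values normalized between DMSO and an equimolar ferric chloride plus clioquinol control.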
aSyn rescue – rescues yeast growth from alpha-synuclein toxicity. Potency, µM (doses to about 46.1 µM), most hits filed as activators. 370,000 tested, 0.14% active. Yeast expressing alpha-synuclein, growth rescue, BacTiter-Glo, 24 h. AID 652106; note: nearly all actives have a fitted effect of over 65% in size
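Rescue of yeast growth: cells expressing toxic alpha-synuclein, induced in galactose at OD600 0.02, incubated with compound 24 h at 30 C. ATP luminescence quantified growth; inhibitors of toxicity appear as activators.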
FUS yeast rescue – rescues growth of FUS-expressing yeast | 390,000 tested, 0.24% active | AID 1347120 | Potency, µM (series often up to 76.6 µM), most hits filed as activators | S. cerevisiae FUS-expressing, growth rescue, OD600, 24 h; note: nearly all actives have a fitted effect of over 55% in size
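Absorbance at 600 nm, taken 24hr after compound addition, measured rescue of FUS-yeast growth at 30C. Induction used 2% galactose with seeding at OD 0.005. Controls: CP55940 from 92uM final, DMSO only.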
TDP-43 yeast inh – inhibitors of TDP-43 toxicity in yeast; TDP-43 expressing yeast growth rescue, BacTiter-Glo, 24 h; Potency, µM (top dose mostly 46.1 µM), usual class: activators; 410,000 tested, 1.8% active; AID 652104; note: nearly all actives have a fitted effect of over 50% in size
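Growth rescue of TDP-43-toxic yeast measured as ATP luminescence (BacTiter-Glo). Cells grown to mid-log in raffinose, induced in galactose at OD600=0.02, exposed to compound 24 hr at 30 deg C.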
Numbers stand for hits; – = inactive; ? = inconclusive; · = no result shown; [ ] = another dose, or the depositor's remark. Calls come from the whole dose curve; as a rule, active = well fitted curve in the direction sought with a large enough effect; inconclusive = small, poorly fitted or top-dose-only effect, or another doubt; inactive = no such curve, though single readings can be large; an effect the other way counts as inactive or inconclusive.

SMILES	Abeta yeast res	aSyn rescue	FUS yeast rescue	TDP-43 yeast inh
COC(=O)N/N=C/c1cc(Br)ccc1O	–	–	–	–
COC(=O)c1ccccc1NC(=S)NC(=O)C1CC1	–	–	–	–
Cc1ccccc1OCCCCn1c(C2CC(=O)N(c3ccccc3Cl)C2)nc2ccccc21 (configuration not stated)	?	·	–	11.2µM
O=C(Nc1ccccc1)Nc1cccc2cccnc12	–	–	–	7.08µM
COc1ccc(NC(=O)CSc2nnc(-c3cccs3)o2)cc1Cl	·	·	–	·
CCOC(=O)Cc1nc(N2CCN(C(=O)C3CCCO3)CC2)c2c(C)c(C(=O)OCC)sc2n1 (configuration not stated)	·	·	–	·
O=C(NCc1c(O)ccc2ccccc12)c1ccccc1	?	–	–	20µM
Cc1ccnc(Nc2nc(-c3ccc(O)cc3O)cs2)c1	–	–	–	16µM
Cc1ccc(C2=CC(=O)C[C@H](c3ccc(F)cc3)C2)cc1	–	–	–	16µM
CC(C)(C)C1CCC(C(=O)OCC(=O)c2ccc[nH]2)CC1 (configuration not stated)	–	–	–	18µM
Cc1ccc(C)c(NC(=S)Nc2cccnc2)c1	–	–	–	–[9.22 µM]
CC(=O)c1cnc(SCc2ccc(Cl)cc2)nc1C	–	–	–	?
O=C(Oc1c(Cl)cc(Cl)c2cccnc12)c1ccco1	–	3.5µM	·	?
Cc1cc(Cl)c2oc(C(=O)N3CCN(c4cnccn4)CC3)c(C)c2c1	–	–	–	–
O=[N+]([O-])c1ccc(Nc2nc(N/N=C\c3ccc4c(c3)OCO4)nc(N3CCCCC3)n2)cc1	?	–	?	11µM
S=C(N/N=C/c1ccco1)NC1CC2CCC1C2 (configuration not stated)	?	–	–	14µM
COc1ccc([C@H]2CC(=O)C=C(c3ccc(SC)cc3)C2)cc1	–	–	–	–
CCCN1CNc2c(c(=O)[nH]c(=S)n2Cc2ccc(OC)c(OC)c2)C1	·	–	·	·
CCCN1CNc2c(c(=O)[nH]c(=S)n2CCc2ccc(OC)cc2OC)C1	·	–	·	·
C=CCn1c(-c2csc3ccccc23)n[nH]c1=S	–	–	–	–
Cc1nc(-c2ccc(F)cc2)sc1CCNC(=O)c1ccc(OC(C)C)cc1	–	·	–	16µM
Cc1ccc(-c2nc(C)c(CCNC(=O)c3ccco3)s2)cc1	–	–	–	?
CCN(CCNC(=O)[C@H]1C=C(OC)C(=O)C[C@H](c2ccccc2)[C@H]1C)C(C)=O	·	·	–	·
Cc1cc2occ(CC(=O)N(C)CC(=O)Nc3c(C)cccc3C)c2cc1C	–	–	–	–
COc1cc(NC(=O)C2CC(c3c(F)cccc3Cl)=NO2)cc(OC)c1OC (configuration not stated)	–	–	–	–
SMILES	Abeta yeast res	aSyn rescue	FUS yeast rescue	TDP-43 yeast inh
CCC(C)(C)n1nnnc1C(c1ccncc1)N1CCC(Cc2ccccc2)CC1 (configuration not stated)	–	–	–	–
CCCC(=O)N/C(N)=N/c1nc2ccccc2o1	–	–	–	13µM
O=C(O)c1ccc(Oc2nc3ccccc3s2)cc1	–	?	·	13µM
Cc1ccc(C(=O)OCc2cc(=O)n3c(C)csc3n2)s1	–	–	–	22µM
O=C1C=C(c2ccccc2C(F)(F)F)C[C@@H](c2ccc3c(c2)OCO3)C1	–	–	–	18µM
CC(=O)c1cc(-c2cc(C(=O)O)cc([N+](=O)[O-])c2)c(=O)n2c1CCC2	·	·	–	·
CC(=O)c1ccc(N2CCC(c3cc(-c4ccc(Cl)cc4)n[nH]3)CC2)c([N+](=O)[O-])c1	–	–	–	16µM
C=CCNC(=O)Nc1ccc2c(c1)[C@]1(CC(=O)N(CC(C)C)C1c1ccccc1)C(=O)N2C (some centres not stated)	·	·	–	·
N[C@H](C(=O)Nc1ccc(Cl)cc1C(=O)c1ccc[nH]1)c1ccccc1	·	·	–	·
O=C(Cn1c(-c2cncs2)nc2ccccc21)N1CCCCC1	·	·	–	·
COC(=O)[C@]12C[C@H](CC(=O)NCC3CCCCC3)C(=O)N(Cc3ccc4c(c3)OCO4)C1=C[C@H](C(C)C)O[C@@H]2C1CC1	·	·	14µM	·
O=C(Nc1c(Cl)cccc1Cl)c1cc(-c2cccc(O)c2)on1	–	·	–	16µM
Oc1ccc(/C=N/Nc2nccnc2Cl)c(O)c1	–	11.2µM	·	–
C[C@H](NC(=O)OC(C)(C)C)C(=O)N/N=C/C1=Cc2ccccc2OC1	–	–	–	–
O=C(CSCc1cnn(-c2ccccc2)c1-n1cccc1)NCc1cccnc1	–	–	–	·
COc1ccc2c(c1)CO[C@H]([C@H](O)COC(C)=O)[C@H]2/C=C/c1ccccc1	·	·	–	·
CCc1ccc(-c2ccc(C(=O)Oc3ccc(Br)cc3)cc2)nc1	–	·	–	?
O=C(/C=C/c1cccc(Cl)c1)NCc1cccs1	–	–	–	18µM
O=C(c1cc(COc2ccc(F)cc2Cl)on1)N1CCN(C2CCCCC2)C(=O)C1	–	–	·	20µM
N#CCC[C@H]1CC[C@]2(CCCN(S(=O)(=O)c3ccccc3)C2)O1	·	·	–	·
Cc1ccc(Cl)cc1-n1ncc2c(NC3CCCCCC3)ncnc21	–	·	–	14µM
COc1ccc(NC(=O)C(C2CC2)n2c(=O)c(-c3cc4ccccc4[nH]3)nc3ccccc32)cc1 (configuration not stated)	–	14µM	?	–
CCN1C(=O)[C@H]2[C@@H](c3ccc(-c4ccc(Cl)c(Cl)c4)cc3)N3CCCC[C@@]3(C(=O)OC)[C@H]2C1=O	–	?	–	–
CC(=O)c1cc2c(cc1NC(=O)CSc1nc3ccc(C)cc3[nH]1)OCO2	–	–	–	13µM
O=C(Nc1cccnc1Cl)c1cnn2c1NC(=C1CC1)C=C2C(F)F	·	–	·	·
SMILES	Abeta yeast res	aSyn rescue	FUS yeast rescue	TDP-43 yeast inh
Cc1ccc2nc(N3CCC(C(=O)O)CC3)nc(-c3ccccc3)c2c1	–	–	–	22.4µM
Cc1cc(C)c(C)c(OCc2nc(-c3cccnc3)no2)c1	–	·	–	–
Cc1nc(-c2ccc(F)cc2)sc1CCNC(=O)c1ccccc1	–	·	–	18µM
Cc1cccc2c(=O)c(-c3ccc4c(c3)OCO4)c(NC(=O)c3ccco3)oc12	–	–	–	16µM
CNc1nc(Oc2ccc3sc(C)nc3c2)c2sccc2n1	–	–	–	20µM
CC(Oc1ccccc1)C(=O)Nc1ccc(OCc2cc(=O)n3ccsc3n2)cc1 (configuration not stated)	–	·	–	16µM
CCc1c(C)sc(NC(=S)Nc2cccnc2)c1C(=O)OC	–	–	–	25µM
COC(CNC(=O)[C@H](Cc1ccccc1)NC(C)(C)C(=O)NC1CCCCC1)OC	·	·	–	·
CCOc1ccc(-c2nc3n(c(=O)c2C#N)CCCS3)cc1	–	–	–	–
O=C(O)c1ccc(N/N=C/c2ccc(C(F)(F)F)cc2)cc1	–	–	–	–
Cc1nc2oc3ccccc3c(=O)c2cc1C(=O)O	–	–	–	–
C=C(C)Cn1c(SCC(=O)Nc2ccccc2C)nc2sc3c(c2c1=O)CCCC3	–	·	–	–
COc1ccc(N(C(=O)c2snc(C(N)=O)c2N)C(C(=O)NCc2ccccc2)c2ccc(O)cc2)cc1OC (configuration not stated)	–	–	?	–
CC(=O)N1c2ccccc2Oc2cc3ccccc3cc21	–	–	–	12.6µM
Cc1cn2c(=O)cc(COC(=O)c3cccc(NC(=O)COc4ccccc4)c3)nc2s1	–	·	–	–
Cc1nn(CCC(=O)NNC(=O)Nc2ccc(F)cc2)c(C)c1[N+](=O)[O-]	·	·	–	·
COc1cc(OC)c(/C=C/c2cc3c4ccccc4ccc3[n+](C)c2)c(OC)c1	·	–	·	·
C#CCNC(=O)C[C@H]1C[C@@]2(C(=O)OC)C(=C[C@H](C3CCCC3)O[C@@H]2C)N(CCc2ccc(OC)c(OC)c2)C1=O	·	·	–	·
CCOc1ccc(-c2nc(CSCC(=O)N3CCN(c4cccc(C(F)(F)F)c4)CC3)c(C)o2)cc1	–	·	22µM	–
